Compounds without any hit were thinned out: in the full panel of roughly 83,000, 20% have a hit.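 Compound tested at a single concentration for 48 hours in 96-well plates; a percent growth value below 10 was scored as active.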 Unmarked numbers belong to inactive results. Calls of active or inactive are those of the source.
Tested on: MDA-MB-468 breast
Test: NCI-60 one-dose screen, 48 h (100 = growth as untreated, 0 = no growth, -100 = all killed)
Settings: 10 µM unless noted

SMILES | growth
CCOc1cccc(/C(N)=N/C(N)=N/c2nc3ccccc3s2)c1 | 85.6%
O=C(O)COc1ccc([N+](=O)[O-])cc1Cl | 104%
O=c1c2cccc(Cl)c2sc2c(NCCCNCCO)nc3ccccc3c12 | -19.5% (active)
CC1=CN2C(=NC3=C(CCCC/C3=C\c3ccccc3)C2c2ccccc2)S1 (centres undefined) | 116%
CC/C(=C(/CC)c1ccc(O)cc1)c1ccc(O)cc1 | 35.2%
CC/C=C\C[C@H](O)C/C=C1/C(=O)C=C[C@@H]1C/C=C\CCCC(=O)N(C)C | -67.8% (active)
COc1cccc(Nc2nc(NCCO)c3ccccc3n2)c1 | 75.7%
CCOC(=O)c1sc(-c2ccc(OS(=O)(=O)C[C@]34CCC(CC3=O)C4(C)C)c(C=O)c2)nc1C | 3.2% (active)
O=C1/C(=C\c2ccc(F)cc2)CN(C(=O)c2ccccc2F)C/C1=C\c1ccc(F)cc1 | -74% (active)
CC1(C)C(N)=Nc2cc(OCCCCN3Cc4ccccc4C3)c(OCC3CC3)cc21 | 42.2%
Nc1ccc(N=Nc2ccc(O)cc2)c(N)n1 | 83.4%
O=C(NCCNc1nccc(-c2c(-c3cccc(O)c3)nc3sccn23)n1)Nc1cc(C(F)(F)F)cc(C(F)(F)F)c1 | 57.8%
COc1ccc(Cn2cc3c(c2-c2ccccc2)CCCc2cnoc2-3)cc1 | 47.7%
Cn1ccnc1C(=O)/C=C/c1ccc(C(=O)Nc2nc3ccccc3[nH]2)cc1 | -3.55% (active)
O=C1[C@H]2Cc3c([nH]c4ccccc34)[C@@H](c3ccc(Br)cc3)N2C(=O)CN1C1CCN(Cc2ccccc2)CC1 | -4.01% (active)
COc1ccc(NC(=O)Nc2ccc(Nc3nc(C)cc(Nc4ccc(C)cc4)n3)cc2)cc1 | -68.9% (active)
CC1(C)OCC(COC(c2ccccc2)(c2ccccc2)c2ccccc2)O1 (centres undefined) | 109%
COc1cc(/C=N/n2cnc3oc(-c4ccccc4)cc3c2=N)cc(CN2CCCCC2)c1O | -35.8% (active)
C#CC#CC#CC#CC#CC#CC#CC#CCC1OCC(COC(=O)O[C@@H](C(=O)O[C@H]2C[C@@]3(O)[C@@H](OC(=O)c4ccccc4)[C@@H]4[C@]5(OC(C)=O)CO[C@@H]5C[C@H](O)[C@@]4(C)C(=O)[C@H](OC(C)=O)C(=C2C)C3(C)C)[C@@H](NC(=O)c2ccccc2)c2ccccc2)O1 (some centres undefined) | -22.4% (active)
Cc1ccc2[nH]c3ccccc3c2c1 | 100%

SMILES | growth
Cc1ccc(O)c(Cc2ccccc2)c1 | 101%
COc1ccc(-c2nc(SC(C)C)nc(NNC(N)=O)c2C#N)cc1 | 80.5%
C[C@]1(O)CC(=O)[C@]2(O)C3=C(C=C[C@]2(O)C1)C(=O)c1c(O)cccc1C3=O | -57.5% (active)
Cc1c(C)c2c(c(C)c1OC(=O)CCC(=O)[O-])CCC(C)(CCCCCCCCCCC[P+](c1ccccc1)(c1ccccc1)c1ccccc1)O2 (centres undefined) | -70.4% (active)
CCOC(=O)c1cn2c3c(cc(C)cc3c1=O)C(=O)/C(=C/c1ccccc1)C2 | 84.6%
C[C@@H]1CN(Cc2ccc(/C=C/c3n[nH]c4ccc5nc(-c6cn[nH]c6C(F)(F)F)c6c(c5c34)CCCC6)cc2)C[C@H](C)O1 | 76.9%
COc1ccc(Cn2cc3c(c2-c2cc(OC)c(OC)c(OC)c2)CCc2cnoc2-3)cc1[N+](=O)[O-] | -1.72% (active)
O=C(Nc1ccc(Cl)cc1)N1NC(c2ccc(Cl)cc2)C=C1c1ccccc1 (centres undefined) | 98.3%
CCCCC(CC)COC(C)=O (centres undefined) | 106%
CC(O)c1nc2c(c(=O)n(C)c(=O)n2C)n1C (centres undefined) | 105%
CC/C=C\C[C@H](O)C/C=C1/C(=O)C(Cl)=C[C@@H]1C/C=C\CCCC(=O)O | 41.1%
Cc1cc[n+](CCCCCCCCCC[n+]2ccc(C)cc2)cc1 | 6.78% (active)
Fc1ccc([I+]c2ccc(F)cc2)cc1 | 30%
CNC(=O)c1cc(Oc2cccc3nc(Nc4ccc(F)c(Cl)c4)ccc23)ccn1 | 6.51% (active)
CC(=O)OC[C@]12CC[C@@H]([C@@H](C)c3nnc(-c4ccncc4)o3)[C@@H]1[C@H]1CC[C@@H]3[C@@]4(C)CC[C@H](OC(C)=O)C(C)(C)[C@@H]4CC[C@@]3(C)[C@]1(C)CC2 | 59%
Nc1[nH]n2cc(-c3ccccc3)nc2c1N=Nc1ccc(S(N)(=O)=O)cc1 | 32.6%
CN1C(=O)N(C)C2Nn3c(s/c(=C\c4ccc(Cl)cc4Cl)c3=O)=NC21 (centres undefined) | 59%
CCn1cc(C(=O)NN=C2CCCCCC2)c(=O)c2ccc(C)nc21 | 85.9%
CN1c2ccccc2[C@]2(Cc3ccccc3)Cc3ccccc3N[C@H]12 | 115%

From PubChem BioAssay (NCI)
